# Assay outcomes from PubChem.
# Hits are enriched below; roughly 21% of the tested compounds scored in any of these assays.
# Pf growth 96h – inhibits malaria parasite growth, 96 h; P. falciparum luciferase reporter growth, 96 h; Potency, µM (top dose mostly 28.7 µM), without a hit: at the top dose activity change, negative = inhibition, hits mostly inhibitors; hit rate 6.9% among 320,000; AID 504834; note: potency is the fitted concentration of half-maximal effect; % is set by controls: 0 for no effect and ±100 for the full control effect
#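 Infected RBCs, 2% Hct / 0.05% parasitemia final; luciferase-reporter P. falciparum; cpd 96 h, 37 C, 5% CO2; luciferase detection reagent; luminescence.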
# Pf growth 48h – inhibits P. falciparum growth in the first generation, 48 h | Potency, µM (top dose mostly 28.7 µM), for the others: top-dose activity change, negative = inhibition, hits mostly inhibitors | P. falciparum luciferase growth in erythrocytes, 48 h | hit rate 5.9% among 310,000 | AID 504832; note: potency is the fitted concentration of half-maximal effect; % is set by controls: 0 for no effect and ±100 for the full control effect
#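 In quantitative HTS format, infected erythrocytes bearing luciferase-reporter parasites were treated for a single generation at 37 C. Luminescence after adding detection reagent served as the growth measure.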
# Sm TGR inh – inhibitors of Schistosoma mansoni thioredoxin glutathione reductase; Q962Y6; purified TGR, DTNB reduction, TNB absorbance 405 nm; Potency, µM (doses to about 114 µM), without a hit: at the top dose activity change, negative = inhibition, hits mostly inhibitors; AID 485364; hit rate 3% among 360,000; note: potency is the fitted concentration of half-maximal effect; % is set by controls: 0 for no effect and ±100 for the full control effect; nearly all actives have a fitted effect of over 60% in size
#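 TGR 20 nM + NADPH 100 uM (dispensed conc.), cpd preinc 15 min RT; start with NADPH (500 uM addition) then DTNB (15 mM addition). Kinetic TNB absorbance, 405 nm filter. Four-parameter Hill fit across titration.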
# Shiga inhibitor – blocks Shiga toxin action in Vero cells. Vero cells, Shiga toxin protein synthesis inhibition reporter. inhibition, % at 38.7 µM. AID 2315. hit rate 9.2% among 290,000; in the data active = inhibition mostly above about 28%, no sharp cut-off; inactive = mostly below about 43%; note: 0% is about no effect
# CHX counter – counter-screen for Shiga toxin inhibitors: cycloheximide protein synthesis inhibition | cell reporter, cycloheximide protein synthesis inhibition counterscreen | max response, % | hit rate 12% among 300,000 | AID 2314; in the data active = max response mostly above about 13%, no sharp cut-off; inactive = mostly below about 14%; note: read at 38.3 µM for the half of the compounds with a filed dose; 0% is about no effect
# NS1 inh – influenza NS1 inhibition. AID 2326. hit rate 0.4% among 270,000. Potency, µM (top dose mostly 46.1 µM), inactives show top-dose activity, positive = more growth; calls by dose curve; note: potency is the fitted concentration of half-maximal effect; actives are rising curves; nearly all actives have a fitted effect of over 50% in size
#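 S. cerevisiae expressing influenza A NS1, grown in glucose, washed, then diluted 1:100 into pH 6.0 -URA galactose medium with 23 nl compound. Growth recovery read as OD600; NS1-free strain serves as control.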
# An asterisk follows results filed as active; ? = inconclusive; · = not tested or not shown. Unless noted, calls come from the whole dose curve; as a rule, active = well fitted curve in the direction sought with a large enough effect; inconclusive = small, poorly fitted or top-dose-only effect, or another doubt; inactive = no such curve, though single readings can be large; an effect the other way counts as inactive or inconclusive.
SMILES,Pf growth 96h,Pf growth 48h,Sm TGR inh,Shiga inhibitor,CHX counter,NS1 inh
CC(C)(C)c1ccc(C(=O)NC(=S)NNC(=O)c2cccs2)cc1,?,1%,-33%,23,14,-24%
O=C(Nc1ccccc1C(F)(F)F)c1ccc(CN2CCC(Cc3ccccc3)CC2)cc1,10µM*,13µM*,10%,-13,-2,-19%
COc1ccnc(Oc2ccc(F)cc2)c1C(=O)N/C=N/OCc1c(Cl)cccc1Cl,?,12µM*,-25%,2,11,3%
C#CCOCCOCCOCCNc1nc(N2CCOCC2)nc(N2CCN(C(=O)[C@H](CCC(=O)O)n3cc(C(N)[C@H](C)CC)nn3)CC2)n1 (some centres not stated),10%,1%,20µM*,-14,-2,5%
CCN(CC)CCNC(=O)c1cc2c(=O)n(C)c3cc(Cl)ccc3c2s1,·,·,-9%,·,·,·
Cc1sc2ncnc(Sc3ccccc3C(=O)Nc3ccccc3Cl)c2c1C,?,12µM*,-14%,-11,4,-6%
C/C(=N\NC(=O)c1cc(-c2cccnc2)nc2ccccc12)c1ccc(O)cc1O,?,9.3µM*,-10%,13,9,?
O=C(COc1ccc(Br)cc1Cl)NC1CCN(Cc2ccccc2)CC1,12µM*,?,-15%,-5,-3,-21%
Cc1c(C(=O)Nc2ccc(F)cc2)c2ccccn2c1CCc1ccncc1,?,3%,-20%,4,6,9%
Cc1cc2c(cc3c(SCc4cccc(F)c4)nnc(C)n32)o1,·,·,26%,·,·,·
Cc1ccc(OCc2nc3ccccc3[nH]2)cc1,22%,32%,-22%,57*,61*,-23%
COc1ccc(C2NN=C(c3ccc(C)cc3)S2)cc1OC (configuration not stated),1.9µM*,351%,-11%,92*,38*,·
Cn1nnnc1SCC(=O)c1ccc(Br)s1,46%,29%,-1%,13,10,-2%
COCCNC(=O)CN1C(=O)COc2ccc(S(=O)(=O)N3CC(C)CC(C)C3)cc21 (configuration not stated),0%,-4%,5%,-6,1,5%
Cc1cnc(NC(=O)c2cccs2)s1,293%,206%,-2%,67*,29*,-40%
CCOc1ccc(NC(=O)Cn2ccn(-c3ccc(F)c(F)c3)c(=O)c2=O)cc1,·,·,-1%,·,·,·
O=C(CSc1nncs1)Nc1ccc2c(c1)OCCO2,12%,·,-2%,58*,59*,-1%
CCCCN(C(=O)C1CCCO1)c1c(N)n(CC(C)C)c(=O)[nH]c1=O (configuration not stated),1%,50%,6%,·,·,·
O=C(NC(c1cccnc1)C(F)(F)F)c1cc(COc2ccc3c(c2)CCCC3)on1 (configuration not stated),8%,?,3%,100*,46*,-36%
COc1ccc(CCN(C(=S)Nc2ccccc2)C2CC(=O)N(c3ccccc3)C2=O)cc1 (configuration not stated),?,?,-4%,-34,-8,4%
Cc1ccc(C(=O)c2coc3ccc(O)cc23)cc1,462%,298%,-15%,41*,34*,-31%
Cc1ccccc1-c1nc(CN2CCC(C(=O)NCc3ccc(F)cc3)CC2)c(C)o1,·,·,-3%,·,·,·
NC(N)=NN=C1CCCCCCCCCCC1,3.7µM*,10µM*,14%,-14,-5,5%
Nc1nnnn1/N=C/c1ccc(N2CCCCC2)c([N+](=O)[O-])c1,?,86%,8%,63*,38*,3%
Cc1ncc2c(n1)-c1cc(F)ccc1SC2,2%,·,-7%,-2,-4,4%
CC(=O)c1ccc(S(=O)(=O)N(CCCO)Cc2cc3cc(C)ccc3[nH]c2=O)cc1,?,0%,4%,-8,-4,-5%
O=C(Cc1cccs1)Nc1ccccc1NC(=O)Cc1cccs1,?,-3%,3%,21,1,-1%
